Assay results: PubChem BioAssay AID504374 (National Center for Advancing Translational Sciences (NCATS), 2011)
Values joined by “and” are separate entries in the source; they are usually repeats but may differ in a detail not shown here. Equal entries are not always repeated. About 100 (6.7%) of roughly 1,500 compounds were called active. Roughly 7% stayed inconclusive and do not appear here. The list comes from a sample in which actives are over-represented; it also holds similar structures and randomly drawn compounds. A number with no mark means an inactive call. The call rests on the fitted dose curve; in most records, active means well fitted inhibition curve with a large enough effect; inconclusive means small, poorly fitted or top-dose-only effect, or effect the other way; inactive means flat fitted curve, though single readings scatter.

These compounds were tested against Runt-related transcription factor 1 (Homo sapiens) + Core-binding factor subunit beta (Homo sapiens) (UniProt Q01196+Q13951) (assay: qHTS Assay for Compounds Blocking the Interaction Between CBF-beta and RUNX1 for the Treatment of Acute Myeloid Leukemia: Hit Validation). Settings: AlphaScreen CBFb-His/RUNX1-biotin binding; series mostly up to 59.8 µM; activity, negative = inhibition: at the top concentration.
Runt-related transcription factor 1 (Homo sapiens) + Core-binding factor subunit beta (Homo sapiens), sequence (Q01196 whole entry, looked up): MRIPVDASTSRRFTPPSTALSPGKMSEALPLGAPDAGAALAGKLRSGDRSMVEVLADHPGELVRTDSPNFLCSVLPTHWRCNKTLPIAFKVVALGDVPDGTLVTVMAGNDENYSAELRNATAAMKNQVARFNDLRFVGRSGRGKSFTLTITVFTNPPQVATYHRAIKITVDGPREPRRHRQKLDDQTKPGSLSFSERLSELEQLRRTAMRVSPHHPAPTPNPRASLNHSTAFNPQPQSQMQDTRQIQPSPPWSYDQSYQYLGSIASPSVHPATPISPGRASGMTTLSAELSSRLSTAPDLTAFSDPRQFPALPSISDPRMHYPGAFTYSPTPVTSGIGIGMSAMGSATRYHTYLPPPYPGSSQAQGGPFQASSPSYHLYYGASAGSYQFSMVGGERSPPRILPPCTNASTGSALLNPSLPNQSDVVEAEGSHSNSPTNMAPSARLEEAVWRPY
Runt-related transcription factor 1 (Homo sapiens) + Core-binding factor subunit beta (Homo sapiens), sequence (Q13951 whole entry, looked up): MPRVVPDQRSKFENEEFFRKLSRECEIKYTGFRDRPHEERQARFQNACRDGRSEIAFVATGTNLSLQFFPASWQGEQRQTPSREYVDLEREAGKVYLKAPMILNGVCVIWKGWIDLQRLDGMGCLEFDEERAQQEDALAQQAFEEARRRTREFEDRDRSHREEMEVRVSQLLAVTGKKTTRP
Summary of the method: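 AlphaScreen proximity assay: His-tagged CBF-beta and biotinylated RUNX1 (30 nM each) preincubated 20 min, then compound 15 min, then nickel and streptavidin beads 90 min, all at room temperature; signal read at […]em 440 nm.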
Further: nearly all actives have a fitted effect of over 60% in size.
On the % scale 0 is the no-effect control and ±100 the full control effect; potency means the concentration at half of the fitted maximal effect.

Structure (SMILES) | activity, negative = inhibition | Potency
CC(=O)Nc1nnc(CSCc2ccc(F)cc2)s1 | -1.58% | 
COc1ccc(OC)c(-c2c3cc(O)c(=O)cc-3oc3cc(O)c(O)cc23)c1 |  | 2.24 µM (active)
Cn1c(-c2ccc3ccccc3n2)[n+](C)c2ccccc21 | -16.8% | 
N#C/C(=C\c1ccc(OC(=O)c2ccccn2)cc1)C(N)=O |  | 4.34 µM (active)
Cc1cc(NC(=O)CN2CCCCC2)n(-c2ccccc2)n1 | 2.06% | 
O=C1CCCN1CCCNC(=S)Nc1ccccc1 | -7.84% | 
CC(c1ccccn1)N(CCN(C)C)C(=S)Nc1cccc(F)c1 (stereo not drawn) |  | 3.44 µM (active)
CN(C)C(=O)CSc1nnc(NC(=O)CCc2ccccc2)s1 | 5.1% | 
CC(C)CC1C2C(=O)N(c3ccccc3)C(=O)C2ON1c1ccccc1 (stereo not drawn) | 0.251% | 
Nc1cccnc1Oc1ccccc1F | -2.77% | 
COc1ccccc1NC(=O)OCC#CCOC(=O)Nc1ccccc1OC | 9.79% | 
Nc1cc(=O)[nH]c(SCC(=O)Nc2cc(Cl)ccc2Cl)n1 | -10% | 
CCOC(=O)Cc1csc(NC(=O)Nc2cccc(OC)c2)n1 | 6.65% | 
Cn1nc(-c2ccccc2)cc1NC(=O)CCCC(=O)O | -2.32% | 
C=CCn1c(SCc2ccccc2Cl)nnc1-c1sc2nc(C)cc(C)c2c1N | 10.9% | 
CC(C)CC(=O)NC(=S)Nc1ccccc1N1CCCC1 | -17.3% | 
Cc1oc(S(=O)(=O)N2CCCCC2)cc1NC(=O)Nc1ccc(F)cc1 | -4.08% | 
CC(=O)Nc1ccc(S(=O)(=O)Nc2cc(-c3ccccc3)nn2C)cc1 | 0.969% | 
O=P(O)(O)c1cc(-c2ccccc2)oc1-c1ccccc1 | 0.0456% | 
COC(=O)CC1=C(C(=O)OC)[C@@H](c2ccccc2[N+](=O)[O-])C(C#N)=C(N)O1 | 3.04% | 
Cc1ccccc1-c1noc(-c2ccccc2C(=O)NCC2CCCO2)n1 (stereo not drawn) | -6.51% | 
COc1cccc(/C=N/NC(=O)C(C)Cn2cnc3ccccc32)c1 (stereo not drawn) | -0.552% | 
COC(=O)C(=Cc1ccccc1[N+](=O)[O-])C(=O)OC | -2.17% | 

Structure (SMILES) | activity, negative = inhibition | Potency
Cc1[nH]ncc1-c1ccccc1Cl | 2.43% | 
C/C(Cc1nnn(-c2cc(C)on2)n1)=N\O | -0.472% | 
COc1ccc(/C=N/NC(=O)Cn2ccnc2C)cc1OC | -9.74% | 
Cc1ccc(Cn2c(N/N=C/c3ccncc3)nc3c2c(=O)n(C)c(=O)n3C)cc1 | -3.34% | 
COC(=O)c1cc(NS(=O)(=O)c2ccc(F)cc2)ccc1N1CCOCC1 | 0.969% | 
CCOC(=O)c1cnc2c(C(=O)OCC)cnn2c1N | -0.993% | 
NCC(=O)Nc1ccc(Cl)cc1C(=O)c1ccc[nH]1 |  | 3.55 µM (active)
O=c1c(O)cccc2cc(O)c(O)c(O)c12 |  | 447 nM (active) and 631 nM (active)
Cc1c2c(c(O)c3c(O)cccc13)C(=O)O[C@H]2C1C(N(C)C)C(O)=C(C(N)=O)C(=O)[C@H]1O (stereo partly drawn) |  | 0.631 µM (active)
Cc1ccncc1C(N)=O | -0.629% | 
Cc1nnn(C23C[C@@H]4C[C@@H](CC(C(=O)N5CCN(c6ccccc6)CC5)(C4)C2)C3)n1 | -5.35% | 
CCOC(=O)/C(C#N)=C/Nc1ccsc1C(C)=O | 0.205% | 
CCOC(=O)C1(C)C=C(Nc2cccc(OC)c2)C(=O)N1c1ccccc1 (stereo not drawn) | -13% | 
c1cnc2ccc3ncccc3c2c1 | -19.2% | 
CSc1ccc(C(=O)NCC(=O)O)cc1[N+](=O)[O-] | -1.02% | 
CCOC(=O)C1=C(C)NC(C)=C(C(=O)OCC)C1 | 0.11% | 
Cc1ccc2nc(-c3ccc(N)cc3)sc2c1 | 0.903% | 
O=C(O)C[C@@H]1C(=O)O[C@@H]2C(COC(=O)c3cc(O)c(O)c(O)c3)O[C@@H](OC(=O)c3cc(O)c(O)c(O)c3)[C@@H](OC(=O)c3cc(O)c(O)c4c3[C@H]1[C@H](O)C(=O)O4)[C@H]2OC(=O)c1cc(O)c(O)c(O)c1 (stereo partly drawn) |  | 0.0316 µM (active)
C=CCn1c(=O)c2ccccc2n2nnc(C(=O)OCC)c12 | 1.03% | 
Cc1cc(NC(=O)c2c(-c3c(F)cccc3Cl)noc2C)no1 | -7.12% | 
COC(=O)c1ccc(S(=O)(=O)N(C2CCCCC2)C2CCCCC2)n1C | -5.96% | 
COc1ccc(/C=N/NC(=O)c2cnccn2)c(OC)c1OC | -4.33% | 
CCOC(=O)Cc1csc(NC(=O)Cc2ccc(Br)cc2)n1 | -4.76% | 

Structure (SMILES) | activity, negative = inhibition | Potency
Cc1ccc(NC(=O)CSc2n[nH]c(N)n2)cc1S(=O)(=O)N1CCOCC1 | -1.46% | 
CC(C)N(CCn1cnc2c([nH]c3ccccc32)c1=O)C(C)C | 1.42% | 
Cc1ccc(C(=O)/C=C/N(C)C)cn1 | -6.06% | 
FC(F)(F)c1cccc(-n2c(Cn3nnc4ccccc43)n[nH]c2=S)c1 | 7.14% | 
NC(Cc1ccc(O)c(O)c1)C(=O)O (stereo not drawn) |  | 1.12 µM (active)
COc1ccc(Oc2ncccc2[N+](=O)[O-])cc1 | -4.02% | 
CN(C)C(=O)Nc1ccccc1 | -3.42% | 
Cc1oc(S(=O)(=O)N(C)C)cc1C(=O)Nc1ccc(Cl)cc1 | -5.12% | 
COc1cc(O)c2c(c1)oc(=O)c1c3cc(O)c(O)cc3oc21 |  | 3.16 µM (active)
CC(C)(C)OC(=O)N1Cc2cc3ccccc3nc2C1CO (stereo not drawn) | -2.12% | 
COc1ccc(Oc2ccc(-c3ccn[nH]3)cc2)cc1 | -8.28% | 
Cc1ccc(N2CC(c3nc4ccccc4n3C)CC2=O)cc1 (stereo not drawn) | 0.961% | 
CCOC(=O)N1CCC(NC(=O)CCCC(=O)O)CC1 | 6.93% | 
CC(=O)Oc1cc(-c2coc3cc(OC(C)=O)c(OC(C)=O)c(OC(C)=O)c3c2=O)cc(OC(C)=O)c1OC(C)=O |  | 1 µM (active)
Cc1cccc(C)c1NC(=S)N1CC(C)OC(C)C1 (stereo not drawn) | -4.3% | 
COCc1cc(O)c(O)c(O)c1-c1c(COC)cc(O)c(O)c1O |  | 0.631 µM (active)
Oc1ccccc1/C=N/Nc1ncc(Br)cn1 |  | 3.55 µM (active)
CCCCc1cc(=O)oc2c(C)c(OCc3nn[nH]n3)ccc12 | -4.17% | 
Cc1ccc(-c2nn[nH]n2)cc1Cl | 0.848% | 
COc1ccccc1C1CCN(C(=O)c2ccco2)CC1 | -1.76% | 
O=C(O)c1nccnc1C(=O)Nc1ccc(S(=O)(=O)N2CCOCC2)cc1 | -6.89% | 
CNC(=O)C(=O)N/N=C/c1cccnc1 | 26.6% | 
Cn1c(=O)c([N+](=O)[O-])c(NCC2CCCO2)c2ccccc21 (stereo not drawn) | -0.834% | 

Structure (SMILES) | activity, negative = inhibition | Potency
COc1cccc(NC(=O)C(=O)NCCc2ccc(F)cc2)c1 | 5.31% | 
Cc1onc(-c2c(Cl)cccc2Cl)c1NC(=O)NC1CCSC1 (stereo not drawn) | -3.96% | 
Cn1cnc(S(=O)(=O)Nc2ccc(OC(F)F)cc2)c1 | 1.32% | 
CCCCn1cc([N+](=O)[O-])nc1C | -5.88% | 
CC(=O)c1cc(O)c2ccccc2c1O | -21.8% | 
COc1ccc(NS(=O)(=O)c2ccc3c(c2)CCO3)cc1 | -11.6% | 
CCOc1ccc(NC(=O)Nc2cc(C(C)C)c(O)cc2C)cc1 | -2.87% | 
N#Cc1c(-c2ccccc2Cl)c2c([nH]c1=O)-c1ccccc1OC2 | 4.48% | 
O=C(CSc1ccc(-c2ccccn2)nn1)NCc1ccccc1 |  | 5.62 µM (active)
COC(=O)CC1C(=O)NC(C)=C1C(=O)OC (stereo not drawn) | -12.4% | 
CC1(C)C(CC2OCC(CN3CCCCC3)O2)[C@H]2CC[C@@H]1C2 (stereo partly drawn) | -2.34% | 
CC1(C)CC(=O)C2=C(C1)OC(N)=C(C#N)[C@@H]2c1ccccc1[N+](=O)[O-] | -5.53% | 
O=C(O)C1=CC(=C(c2ccc(O)c(C(=O)O)c2)c2ccc(O)c(C(=O)O)c2)C=CC1=O |  | 1.78 µM (active)
CC(Cc1c[nH]c2ccccc12)C(=O)O (stereo not drawn) |  | 12.2 µM (active)
Nc1c(C(=O)NCC2CCCO2)sc2nc3c(c(-c4ccco4)c12)CC/C3=C\c1ccco1 (stereo not drawn) |  | 12.6 µM (active)
O=C(O)/C=C/C(=O)Nc1ccc(Cl)cc1C(=O)c1ccccc1 | -3.57% | 
O=S(=O)(c1ccc2nc(-c3ccco3)c(-c3ccco3)nc2c1)N1CCOCC1 |  | 5.46 µM (active)
c1ccc(-c2nnc(-c3ccccn3)nc2NC2CCCCC2)cc1 |  | 2.24 µM (active)
N[C@H](Cc1ccc(O)c(O)c1)C(=O)O |  | 8.91 µM (active)
O=C1CSC(=S)N1/N=C/c1ccc(O)c(O)c1O |  | 0.562 µM (active)
NNC(=O)c1ccc(Cn2cccn2)o1 | -3.9% | 
Cc1cc([N+](=O)[O-])nn1Cc1ccc(C(=O)N/N=C/c2ccc(N(C)C)cc2)cc1 | -10.8% | 
Nc1ccc2nc3c(=O)[nH]c(=S)[nH]c3nc2c1 |  | 2.51 µM (active)

Structure (SMILES) | activity, negative = inhibition | Potency
c1cnc2c(c1)ccc1cccnc12 |  | 1.12 µM (active)
COc1ccc(-n2c(=S)[nH]c(=O)c3cccnc32)cc1 | -1.85% | 
COc1ccccc1NC(=S)NCC1CCC(CNC(=S)Nc2ccccc2OC)CC1 (stereo not drawn) | -2.72% | 
CSc1nc2cc(S(=O)(=O)N3CCCCC3)ccc2s1 | -1.3% | 
COC(=O)CNC(=O)CSc1ccccn1 | 6.43% | 
S=c1[nH]c2cc3ccccc3cc2[nH]1 | 10.7% | 
CCOC(=O)N1CCC(NS(=O)(=O)c2ccc(C)c(Cl)c2)CC1 | -2.28% | 
O=C(O)c1cnc2[nH]c3ccccc3n2c1=O | -12% | 
CC(C)(C)c1ccc(NC(=S)NCc2cccnc2)cc1 | -3.62% | 
C/C(=N\O)c1c(O)cc(-c2ccccc2)n(-c2ccccc2)c1=O | -1.85% | 
S=C(N/N=C/c1cccc2ccccc12)Nc1cccc(Cl)c1 | -12.9% | 
Cc1onc(-c2c(F)cccc2Cl)c1C(=O)N=C(N)N1CC(C)OC(C)C1 (stereo not drawn) | -0.719% | 
C=C(C)C(=O)Nc1cccnc1Oc1ccc(F)cc1 | -1.27% | 
CCOC(=O)c1c(C)n(C)c2ccc(OC)c(NC(=O)CCN3CCC(Cc4ccccc4)CC3)c12 | -15.5% | 
Cc1cc2nc3ccc(=[N+](C)C)cc-3sc2cc1N |  | 6.31 µM (active)
COC(=O)[C@H](C)NC(=O)NCc1ccccc1 | -3.2% | 
O=C(/C=C/c1ccc(O)c(O)c1)c1ccccc1O | -28.7% | 
O=C(O)C1(c2ccccc2)CCN(S(=O)(=O)c2ccc(Cl)s2)CC1 | -0.0237% | 
COC(=O)[C@H](CCSC)NC(=O)Nc1cc(OC)cc(OC)c1 | -12.2% | 
CC(C)(NC(=O)c1cc(Cl)c2ccccc2c1O)C(=O)O | -1.91% | 
CCOc1ccc(N2C(=O)CC(NNc3nc4ccccc4s3)C2=O)cc1 (stereo not drawn) | 5.71% | 
